# The supplement of paper PMC8728848
# This excerpt belongs to a sample that is enriched for the strongest signals.
# B1: Gal 4 (Homo sapiens), Q8K419 (protein)
# chain: MAYVPAPGYQPTYNPTLPYKRPIPGGLSVGMSVYIQGMAKENMRRFHVNFAVGQDDGADVAFHFNPRFDGWDKVVFNTMQSGQWGKEEKKKSMPFQKGKHFELVFMVMPEHYKVVVNGNSFYEYGHRLPVQMVTHLQVDGDLELQSINFLGGQPAAAPYPGAMTIPAYPAGSPGYNPPQMNTLPVMTGPPVFNPRVPYVGALQGGLTVRRTIIIKGYVLPTARNFVINFKVGSSGDIALHLNPRIGDSVVRNSFMNGSWGAEERKVAYNPFGPGQFFDLSIRCGMDRFKVFANGQHLFDFSHRFQAFQMVDTLEINGDITLSYVQI
# What was measured:
# Assay in all cases: glycan array binding signal (z-score within array); higher = stronger binding
# Details in all cases: glycan notation: IUPAC condensed, linker removed
# Fuc(a1-2)Gal = molecular target: Fuc(a1-2)Gal
# Outline: (§1)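 From the Consortium for Functional Glycomics database, 3228 arrays were curated, keeping only those whose protein sequence was available. Binding is given as a within-array Z-score averaged across arrays sharing a protein sequence and across linkers. Negative Z-scores can be read as non-binding.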
# [1] = molecular target: Fuc(a1-2)Gal(b1-3)GlcNAc(b1-3)[Fuc(a1-2)Gal(b1-3)GlcNAc(b1-6)]GalNAc
# Outline: as §1
# [2] = molecular target: Fuc(a1-2)Gal(b1-3)GlcNAc6S
# Outline: as §1
# [3] = molecular target: Fuc(a1-2)Gal(b1-4)GlcNAc(b1-2)Man(a1-3)[Fuc(a1-2)Gal(b1-4)GlcNAc(b1-2)Man(a1-6)]Man(b1-4)GlcNAc(b1-4)[Fuc(a1-6)]GlcNAc
# Outline: as §1
# [4] = molecular target: Fuc(a1-2)Gal(b1-4)GlcNAc(b1-3)GalNAc
# Outline: as §1
# [5] = molecular target: Fuc(a1-2)Gal(b1-4)GlcNAc(b1-3)[Fuc(a1-2)Gal(b1-4)GlcNAc(b1-6)]GalNAc
# Outline: as §1
# [6] = molecular target: Fuc(a1-2)[Gal(a1-3)]Gal(b1-3)GalNAc
# Outline: as §1
# [7] = molecular target: Fuc(a1-2)[Gal(a1-3)]Gal(b1-3)GlcNAc
# Outline: as §1
# [8] = molecular target: Fuc(a1-2)[Gal(a1-3)]Gal(b1-4)Glc
# Outline: as §1
# [9] = molecular target: Fuc(a1-2)[Gal(a1-3)]Gal(b1-4)GlcNAc(b1-3)GalNAc
# Outline: as §1
# [10] = molecular target: Fuc(a1-2)[GalNAc(a1-3)]Gal
# Outline: as §1
# [11] = molecular target: Fuc(a1-2)[GalNAc(a1-3)]Gal(b1-3)GlcNAc
# Outline: as §1
# [12] = molecular target: Fuc(a1-2)[GalNAc(a1-3)]Gal(b1-3)GlcNAc(b1-2)Man(a1-3)[Fuc(a1-2)[GalNAc(a1-3)]Gal(b1-3)GlcNAc(b1-2)Man(a1-6)]Man(b1-4)GlcNAc(b1-4)GlcNAc
# Outline: as §1
# [13] = molecular target: Fuc(a1-2)[GalNAc(a1-3)]Gal(b1-3)GlcNAc(b1-6)GalNAc
# Outline: as §1
# [14] = molecular target: Fuc(a1-2)[GalNAc(a1-3)]Gal(b1-4)Glc
# Outline: as §1
# [15] = molecular target: Gal(a1-4)Gal(b1-4)GlcNAc(b1-2)Man(a1-3)[Gal(a1-4)Gal(b1-4)GlcNAc(b1-2)Man(a1-6)]Man(b1-4)GlcNAc(b1-4)GlcNAc
# Outline: as §1
# Gal(b1-2)Gal = molecular target: Gal(b1-2)Gal
# Outline: as §1
# Gal(b1-3)Gal = molecular target: Gal(b1-3)Gal
# Outline: as §1
# [16] = molecular target: Gal(b1-3)GalNAc(a1-3)[Fuc(a1-2)]Gal(b1-4)Glc
# Outline: as §1
# [17] = molecular target: Gal(b1-3)GalNAc(a1-3)[Fuc(a1-2)]Gal(b1-4)GlcNAc
# Outline: as §1
# [18] = molecular target: Gal(b1-3)[Fuc(a1-4)]GlcNAc(b1-2)Man(a1-3)[Gal(b1-3)[Fuc(a1-4)]GlcNAc(b1-2)Man(a1-6)]Man(b1-4)GlcNAc(b1-4)[Fuc(a1-6)]GlcNAc
# Outline: as §1
# [19] = molecular target: Gal(b1-3)[Fuc(a1-4)]GlcNAc(b1-6)GalNAc
# Outline: as §1
# [20] = molecular target: Gal(b1-4)GalNAc(a1-3)[Fuc(a1-2)]Gal(b1-4)GlcNAc
# Outline: as §1
# [21] = molecular target: Gal(b1-4)GlcNAc(a1-6)Gal(b1-4)GlcNAc
# Outline: as §1
# [22] = molecular target: Gal(b1-4)GlcNAc(b1-3)Gal(b1-4)Glc
# Outline: as §1
# [23] = molecular target: Gal(b1-4)GlcNAc(b1-3)Gal(b1-4)[Fuc(a1-3)GlcNAc(b1-6)]Gal(b1-4)Glc
# Outline: as §1
# [24] = molecular target: Gal(b1-4)GlcNAc(b1-6)[Gal(b1-3)]GalNAc
# Outline: as §1
# Gal3S(b1-4)GlcNAc = molecular target: Gal3S(b1-4)GlcNAc
# Outline: as §1
# GalNAc(b1-3)GalNAc = molecular target: GalNAc(b1-3)GalNAc
# Outline: as §1
# GalNAc(b1-4)Gal(b1-4)Glc = molecular target: GalNAc(b1-4)Gal(b1-4)Glc
# Outline: as §1
# GalNAc(b1-4)GlcNAc = molecular target: GalNAc(b1-4)GlcNAc
# Outline: as §1
# Kdn(a2-3)Gal(b1-4)Glc = molecular target: Kdn(a2-3)Gal(b1-4)Glc
# Outline: as §1
# [25] = molecular target: Man(a1-2)Man(a1-3)[Man(a1-2)Man(a1-6)]Man(a1-6)[Man(a1-2)Man(a1-2)Man(a1-3)]Man(b1-4)GlcNAc(b1-4)GlcNAc
# Outline: as §1
# [26] = molecular target: Neu5Ac(a2-3)Gal(b1-3)GlcNAc(b1-3)Gal(b1-3)GlcNAc
# Outline: as §1
# [27] = molecular target: Neu5Ac(a2-3)Gal(b1-4)GlcNAc(b1-2)Man
# Outline: as §1
# [28] = molecular target: Neu5Ac(a2-3)Gal(b1-4)[Fuc(a1-3)]GlcNAc(b1-3)Gal(b1-4)[Fuc(a1-3)]GlcNAc(b1-3)Gal(b1-4)[Fuc(a1-3)]GlcNAc
# Outline: as §1
# [29] = molecular target: Neu5Ac(a2-3)[GalNAc(b1-4)]Gal(b1-4)GlcNAc(b1-3)GalNAc
# Outline: as §1
# [30] = molecular target: Neu5Ac(a2-6)Gal(b1-4)GlcNAc(b1-2)Man(a1-3)[Neu5Ac(a2-6)Gal(b1-4)GlcNAc(b1-2)Man(a1-6)]Man(b1-4)GlcNAc(b1-4)GlcNAc
# Outline: as §1
# [31] = molecular target: Neu5Ac(a2-6)Gal(b1-4)GlcNAc(b1-2)Man(a1-6)[Man(a1-3)]Man(b1-4)GlcNAc(b1-4)GlcNAc
# Outline: as §1
# [32] = molecular target: Neu5Ac(a2-6)GlcNAc(b1-4)GlcNAc
# Outline: as §1
# Neu5Ac(a2-8)Neu5Ac = molecular target: Neu5Ac(a2-8)Neu5Ac
# Outline: as §1
# Neu5Ac(b2-6)GalNAc = molecular target: Neu5Ac(b2-6)GalNAc
# Outline: as §1
# [33] = molecular target: Neu5Ac9Ac(a2-3)Gal(b1-4)GlcNAc
# Outline: as §1
binder,measurement,setting,value
B1,glycan array binding signal (z-score),Fuc(a1-2)Gal,-0.2
same,glycan array binding signal (z-score),[1],-0.088
same,glycan array binding signal (z-score),[2],1.3
same,glycan array binding signal (z-score),[3],-0.202
same,glycan array binding signal (z-score),[4],-0.199
same,glycan array binding signal (z-score),[5],-0.189
same,glycan array binding signal (z-score),[6],0.833
same,glycan array binding signal (z-score),[7],2.91
same,glycan array binding signal (z-score),[8],3.5
same,glycan array binding signal (z-score),[9],-0.006
same,glycan array binding signal (z-score),[10],-0.2
same,glycan array binding signal (z-score),[11],4.09
same,glycan array binding signal (z-score),[12],1.51
same,glycan array binding signal (z-score),[13],1.99
same,glycan array binding signal (z-score),[14],9.63
same,glycan array binding signal (z-score),[15],-0.194
same,glycan array binding signal (z-score),Gal(b1-2)Gal,-0.201
same,glycan array binding signal (z-score),Gal(b1-3)Gal,0.459
same,glycan array binding signal (z-score),[16],13.2
same,glycan array binding signal (z-score),[17],2.3
same,glycan array binding signal (z-score),[18],-0.174
same,glycan array binding signal (z-score),[19],-0.193
same,glycan array binding signal (z-score),[20],2.3
same,glycan array binding signal (z-score),[21],-0.188
same,glycan array binding signal (z-score),[22],1.11
same,glycan array binding signal (z-score),[23],-0.185
same,glycan array binding signal (z-score),[24],-0.059
same,glycan array binding signal (z-score),Gal3S(b1-4)GlcNAc,-0.136
same,glycan array binding signal (z-score),GalNAc(b1-3)GalNAc,-0.182
same,glycan array binding signal (z-score),GalNAc(b1-4)Gal(b1-4)Glc,-0.211
same,glycan array binding signal (z-score),GalNAc(b1-4)GlcNAc,-0.18
same,glycan array binding signal (z-score),Kdn(a2-3)Gal(b1-4)Glc,-0.243
same,glycan array binding signal (z-score),[25],-0.178
same,glycan array binding signal (z-score),[26],0.182
same,glycan array binding signal (z-score),[27],-0.197
same,glycan array binding signal (z-score),[28],-0.198
same,glycan array binding signal (z-score),[29],-0.147
same,glycan array binding signal (z-score),[30],-0.187
same,glycan array binding signal (z-score),[31],-0.204
same,glycan array binding signal (z-score),[32],-0.205
same,glycan array binding signal (z-score),Neu5Ac(a2-8)Neu5Ac,-0.203
same,glycan array binding signal (z-score),Neu5Ac(b2-6)GalNAc,-0.196
same,glycan array binding signal (z-score),[33],-0.189
